Each structure is given as a SMILES string. Inconclusive results are not listed. Active and inactive are the calls of the source. Calls come from the whole dose curve; as a rule, active = well fitted inhibition curve with a large enough effect; inconclusive = small, poorly fitted or top-dose-only effect; inactive = no such curve, though single readings can be large or run the other way.

The assay can be described thus: qHTS to identify inhibitors of the type 1 interferon - major histocompatibility complex class I in skeletal muscle: tertiary screen by RT-qPCR. The conditions noted are these: C25cl48 human myoblasts, IFN-beta, HLA-B RT-qPCR, 24 h; series mostly up to 49.8 µM; activity change, negative = inhibition: at the top concentration. From the text:
Assay Submitter (PI): Travis B. Kinder Ph.D. & James Inglese Ph.D. Assay Development and Screening Technology Laboratory (ADST) National Center for Advancing Translational Sciences (NCATS), Rockville, MD National Institute of Health (NIH), Bethesda, Maryland Idiopathic inflammatory myopathies, collectively referred to as myositis, are a group of rare autoimmune diseases characterized by skeletal muscle inflammation, weakness, and usually accompanied by systemic pathologies of the skin, lungs, or vasculature. Current immunosuppressive therapies and glucocorticoids are often not curative and are accompanied by harsh side effects, especially in children with juvenile myositis. We initiated a drug repurposing and development program to identify more targeted, less toxic therapeutics to treat myositis. Although its cause is not known, muscle from a subset of patients have an abundance of the inflammatory type 1 interferon (IFN) and a down-stream product major histocompatibility complex class I (MHC class I), which are both thought to contribute to damage and weakness. We conducted quantitative high throughput screening (qHTS) on 6,576 compounds (4,679 unique) through a series of cell-based assays to identify those that inhibit the IFN-stimulated expression of MHC class I in muscle precursor cells (myoblasts). The compound identification and evaluation strategy utilized a primary screen with reporter-tagged MHC class I in genome-engineered myoblasts, ATP content counter screen for viability, HLA-ABC immunofluorescence secondary screen, and HLA-B RT-qPCR tertiary screen. To determine if active compounds identified by qHTS in HLA-B HiBit reporter cells, and confirmed by HLA-ABC immunofluorescence, can inhibit the transcription of HLA-B mRNA, compounds were assayed by RT-qPCR. Briefly, 62 compounds identified from primary, counter, and secondary screening as inhibitory with minimal cytotoxicity were dispensed into 384-well plates using acoustic dispensing in a 6-point, 1:7 titration with a high final concentration of 10 uM. Normal immortalized human myoblasts C25cl48 were added to the plate with 4.0 ng/ml human IFN-beta for 24 hours, and cells were harvested and assayed by the Cells-to-Ct kit with TaqMan assays (Thermo Fisher).
PROTOCOL TABLE (as described by Inglese et al., 2007) SEQUENCE No. (e.g., 1, 2, 3, etc.); […] (e.g., Cells, Incubation, Reagent, etc.); VALUE; DESCRIPTION 0; Compounds; 150 nl; Follow-up compounds dispensed at 150 nl/well with Labcyte Echo 655 acoustic dispenser into one Corning white/clear bottom, high base TC 384-well plates (3765) 1a; Cells; 30 uL; Using a p200 manual pipette, seed 780 cells/well into 1 plate in 30 ul/well of iHSKM growth medium without dexamethasone into columns wells A1-A6. […]
On to `C[C@@H]1O[C@@H](O[C@H]2C[C@@H](O)[C@]3(CO)[C@H]4[C@H](O)C[C@]5(C)[C@@H](C6=CC(=O)OC6)CC[C@]5(O)[C@@H]4CC[C@]3(O)C2)[C@H](O)[C@H](O)[C@H]1O`, for which the “activity change, negative = inhibition” value was -14.7% (inactive).

As to `COc1cccc2c1C(=O)c1c(O)c3c(c(O)c1C2=O)C[C@@](O)(C(=O)CO)CC3OC1CC(N2CCOC(OC)C2)C(O)C(C)O1` (stereo not given in full), the Potency was 92.4 nM (active).

On to `C[C@@H]1O[C@@H](O[C@@H]2C=C3CC[C@@H]4[C@H](CC[C@]5(C)[C@@H](c6ccc(=O)oc6)CC[C@]45O)[C@@]3(C)CC2)[C@H](O)[C@H](O)[C@H]1O`, for which the “activity change, negative = inhibition” value is -8.47% (inactive).

On to `CC(C)[C@]12O[C@H]1[C@@H]1O[C@@]13[C@@]1(C)CCC4=C(COC4=O)[C@@H]1C[C@@H]1O[C@@]13C2=O`, for which the “activity change, negative = inhibition” value is -132% (inactive).

Regarding `Cc1[nH]nc2ccc(-c3cncc(OC[C@@H](N)Cc4c[nH]c5ccccc45)c3)cc12`, the Potency was 207 nM (active).
